Compound activity (PubChem)
BCLXL inh = inhibitors of human Bcl-xL, primary screen, biochemical, fluorescence polarization, HTS; Bcl-2-like protein 1 (Homo sapiens), Q07817; GST-Bcl-xL / FITC-Bim BH3 peptide fluorescence polarization; inhibition, % at 10.9 µM; actives 0.7% (n = 320,000);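 active = inhibition above the mean of all tested compounds plus 3 SD, cutoff set per campaign, cut at about 30% in these data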;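 also: 0% = DMSO wells and 100% = unlabeled Bim-BH3 peptide competitor; inhibitors lower millipolarization by displacing the labeled peptide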
Target sequence (Q07817 whole entry, looked up): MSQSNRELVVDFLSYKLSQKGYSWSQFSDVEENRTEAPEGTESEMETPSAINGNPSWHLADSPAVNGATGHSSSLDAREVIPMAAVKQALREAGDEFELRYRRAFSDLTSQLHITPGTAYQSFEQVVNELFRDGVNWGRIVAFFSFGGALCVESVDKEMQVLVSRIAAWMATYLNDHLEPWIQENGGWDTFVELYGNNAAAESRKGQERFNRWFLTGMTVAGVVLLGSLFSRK
GLD-1 TGE inh = GLD-1/TGE RNA complex disruptors, primary screen, biochemical, fluorescence polarization | Female germline-specific tumor suppressor gld-1 (Caenorhabditis elegans), Q17339 | purified GLD-1 + fluorescein TGE RNA | inhibition, % at 5.96 µM | actives 0.44% (n = 320,000);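 active = percent inhibition above a per-plate cutoff, the plate mean of test compounds plus 3 SD, cut at about 30% in these data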;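 also: 0% = DMSO wells with GLD-1 and probe and 100% = wells lacking GLD-1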
MEX-5 binding = MEX-5 zinc finger RNA-binding disruptors – biochemical, C. elegans, fluorescence polarization, MLPCN library, primary screen; actives 0.38% (n = 300,000); activity score (negative = inhibition of binding), % at 10 µM; MEX-5/FITC-TCR2 RNA binding; hits give low values;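 active = inhibition past about -25% in most replicates, and total fluorescence under double the plate's negative control median, limit read from the data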;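 also: 0% = DMSO and -100% = 5 µM competing unlabeled TCR2 RNA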
E coli Lon inh = inhibitors of E. coli Lon protease, primary screen, biochemical, fluorescence polarization | P0A9M0 | purified E. coli Lon protease | inhibition, % at 7.94 µM | actives 0.42% (n = 360,000) | AID 602123, 2011; in the data active = inhibition above about 13%, passing the limit was not always enough;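 also: 0% = enzyme with probe and DMSO and 100% = no enzyme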
MCL1 BIM primary = inhibitors of MCL1 binding to BIM-BH3, primary screen, biochemical, fluorescence polarization; GST-MCL1 / FITC-Bim-BH3 fluorescence polarization; inhibition, % at 10.9 µM; actives 0.68% (n = 320,000);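 active = inhibition above the mean inhibition of all tested compounds plus 3 SD, set per campaign, cut at about 40% in these data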;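 also: 0% = DMSO wells and 100% = unlabeled Bim-BH3 peptide control; higher means more loss of mP so more displacement of Bim peptide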
Target sequence (Q07820 whole entry, looked up): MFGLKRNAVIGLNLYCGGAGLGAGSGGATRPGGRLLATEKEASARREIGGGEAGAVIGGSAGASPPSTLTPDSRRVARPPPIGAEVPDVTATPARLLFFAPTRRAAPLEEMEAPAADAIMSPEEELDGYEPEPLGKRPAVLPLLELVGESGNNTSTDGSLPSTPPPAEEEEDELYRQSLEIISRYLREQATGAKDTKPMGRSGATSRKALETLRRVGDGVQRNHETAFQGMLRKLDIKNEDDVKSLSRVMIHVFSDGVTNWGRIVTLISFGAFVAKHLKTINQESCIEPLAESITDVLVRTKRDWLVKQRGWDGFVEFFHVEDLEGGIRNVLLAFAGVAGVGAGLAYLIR
GLD1 RNA confirm = GLD-1/TGE RNA binding inhibitors, retest, confirmation, biochemical, fluorescence polarization, triplicate. GLD-1/FL-TGE RNA fluorescence polarization. inhibition, % at 5.96 µM. actives 10% (n = 550). shares compounds with GLD-1 TGE inh;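 active = average inhibition across triplicates above the hit cutoff set in the primary screen, cut at about 32% in these data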;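 also: 0% = GLD-1 with RNA probe and DMSO and 100% = wells lacking GLD-1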
E coli Lon conf = E. coli Lon protease inhibitor retest, confirmation, biochemical, fluorescence polarization | shares compounds with E coli Lon inh | AID 602230, 2012 | inhibition, % at 7.94 µM | purified E. coli Lon | actives 31% (n = 1,400); in the data active = inhibition above about 16%;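 also: 0% = enzyme with probe and DMSO and 100% = no enzyme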
The depositor's hits bear a star; . = not tested or not shown; + = active, no number. Most compounds without a hit are left out; they make up all but 1.4% or so of the library.

SMILES | BCLXL inh | GLD-1 TGE inh | MEX-5 binding | E coli Lon inh | MCL1 BIM primary | E coli Lon conf | others
CC(CCC(C)C(C)(C)C)[C@@H]1CC[C@H]2C3C[C@H](OS(O)(=S)=S)[C@H]4C[C@H](OS(O)(=S)=S)[C@@H](OS(O)(=S)=S)C[C@]4(C)[C@H]3CC[C@]12C (some centres not stated) (tested in a mixture with another compound) | . | 85* | . | 36* | . | . | GLD1 RNA confirm=72*
CN(C)CCCNC(=O)C1(O)c2cc(Br)ccc2NC(=O)N1c1c(F)cccc1F (configuration not stated) | -3 | 1 | -1 | -8 | -10 | .
O=C(NCCN1CCOCC1)c1cc(S(=O)(=O)NCCCN2CCCC2=O)ccc1Cl | 5 | -1 | -2 | 40* | 11 | 10
COc1ccc(C2Nc3cccc4cccc(c34)N2)cc1Br | 10 | 1 | -1 | -6 | 14 | .
Cc1ccc(C2c3sc(=O)[nH]c3SC3C(=O)NC(=O)C32)cc1 (configuration not stated) | 24 | 54* | -46* | 4 | 32 | . | GLD1 RNA confirm=29
COc1ccccc1NC(=O)COC(=O)c1ccccc1C(=O)N1CCN(c2ccccc2)CC1 | 42* | 33* | -5 | 24* | 44* | 5 | GLD1 RNA confirm=4
O=C(Nc1cccc(C(=O)N2CCCCC2)c1)C1CCCC1 | . | . | . | 16* | . | -6
CC1=C(C(=O)Nc2ccccc2)C(c2ccco2)n2ncnc2N1 (configuration not stated) | 1 | 7 | 1 | -2 | 4 | .
Cc1nn(C)c(C)c1C1C(C#N)=C(N)OC2=C1C(=O)CCC2 (configuration not stated) | 2 | -3 | 0 | 8 | -3 | .
COc1cccc(CNC(=O)c2ccc(S(=O)(=O)N3CCOCC3)cc2)c1 | . | . | . | 5 | . | .
CC(C(=O)N1CCCc2c1c(=O)oc1ccc(O)cc21)N1CCc2ccccc2C1 (configuration not stated) | 5 | -6 | 0 | 16* | -3 | +
Cc1c(O)ccc(-c2n[nH]c(C(=O)O)c2-c2nc3ccccc3s2)c1O | 11 | 44* | -58* | 1 | 14 | . | GLD1 RNA confirm=51*
CN(C)S(=O)(=O)c1cc(NC(=O)CSc2ncc(C(F)(F)F)cc2Cl)ccc1Cl | 5 | 2 | 0 | -5 | 9 | .
COc1ccc(OC)c(NC(=O)c2cc3c(cc2Cl)N2CCCCCC2=NS3(=O)=O)c1 | . | 35* | . | -2 | . | . | GLD1 RNA confirm=-8
CC1CCN(c2oc(-c3ccc(F)cc3)nc2C#N)CC1 | 2 | 34* | 2 | 11 | 11 | . | GLD1 RNA confirm=-1
CC(=O)[C@@H]1[C@@H]2C(=O)N(C3CCCCC3)C(=O)[C@@H]2C2c3ccccc3C=CN21 (some centres not stated) | 30 | 32* | -10 | . | 24 | . | GLD1 RNA confirm=37*
Cc1cccc(Nc2nc(N)nc(CN3CCN(Cc4ccc5c(c4)OCO5)CC3)n2)c1 | 5 | 4 | -1 | 19* | 11 | -1
COc1ccc(Br)cc1C1=CC(=O)C[C@H](c2ccc(F)cc2)C1 | . | . | . | 4 | . | .
CC(=O)Nc1ccc(S(=O)(=O)NCc2ccc3c(c2)cc(C)n3C)cc1 | 34* | 44* | 0 | 49* | 32 | 22* | GLD1 RNA confirm=17
CC(C)N1C(=O)C2ON(c3ccccc3)C(c3cccs3)C2C1=O (configuration not stated) | 7 | 38* | 1 | 2 | 10 | . | GLD1 RNA confirm=-5
Cc1sc2nc(C(C)(C)C)oc(=O)c2c1C | 4 | 117* | -4 | -9 | 3 | . | GLD1 RNA confirm=-2
Oc1cccc(N2Cc3ccccc3C2)c1 | 10 | 0 | -12 | 0 | 10 | .
Cc1csc2nc(CN3CCN(CC(=O)N(C)C)CC3)cc(=O)n12 | 0 | 5 | -3 | 0 | -13 | .
CCCCn1nnnc1C(c1ccccc1)N1CCN(CCN2CCOCC2)CC1 (configuration not stated) | . | . | . | 15* | . | 0
CN(C)C(=O)c1cccc(-c2cnc3c(NC=O)cc(-c4ccccc4N(C)C)cn23)c1 | . | . | . | + | . | 124*
SMILES | BCLXL inh | GLD-1 TGE inh | MEX-5 binding | E coli Lon inh | MCL1 BIM primary | E coli Lon conf | others
Cc1ccc(N(CC(=O)NC(C)(C)C)C(=O)CCC(=O)Nc2ccccn2)cc1 | . | . | . | 0 | . | .
COc1ccc(-c2oc3cc(O)c(OC)c(O)c3c(=O)c2OC)cc1 | 1 | 1 | -3 | -4 | 1 | .
CCOc1ccccc1C1NC(=O)c2ccccc2O1 (configuration not stated) | 3 | 3 | -1 | 5 | 4 | .
CC1CCN(CCCNC(=O)c2ccc(Cn3c(=S)[nH]c4ccc(Br)cc4c3=O)cc2)CC1 | -9 | 3 | 2 | . | -9 | .
O=C(Nc1ccc(S(=O)(=O)N2CCCC2)cc1)c1cccnc1Cl | -2 | 2 | 2 | -4 | -2 | .
CS(=O)(=O)c1sc2nc(-c3cccs3)cc(-c3ccccc3)c2c1N | 23 | 53* | 2 | 20* | -3 | -23 | GLD1 RNA confirm=-14
CCOC(=O)N1CCN(CCC(=O)Nc2cccc(Cl)c2C)CC1 | 7 | -4 | 1 | 2 | 8 | .
Cc1cc2cc(CNC(=O)c3ccc(S(=O)(=O)N4CCOCC4)cc3)ccc2n1C | 11 | 23 | -1 | 24* | 16 | 3
O=C(Nc1ccc(Cl)cc1)Nc1ccc(N2CCC(C(F)(F)F)CC2)nc1 | 31* | 38* | -9 | 47* | 32 | 8 | GLD1 RNA confirm=23
CC1(C)CC2(OC2c2ccccc2)C(=O)c2ccccc21 (configuration not stated) | . | . | . | -1 | . | .
CC(c1nccs1)N(C)c1nc2nonc2nc1N(C)C (configuration not stated) | 11 | 12 | -5 | 6 | 8 | .
N#Cc1ccsc1NC(=O)CSc1ncn[nH]1 | 4 | -4 | -1 | 15 | 4 | .
CC(Oc1ccc(Cl)cc1Cl)C(=O)NNC(=O)C(=O)N1CCCCC1 (configuration not stated) | 7 | -1 | 0 | -17 | 11 | .
C=CCNC(=O)/C(C#N)=C/c1c(N2CCN(c3ccc(OC)cc3)CC2)nc2c(C)cccn2c1=O | 5 | 33* | 1 | 2 | 10 | . | GLD1 RNA confirm=-8
Nc1nc(-c2ccccc2)c(N=Nc2ccccc2Cl)s1 | 1 | 159* | 0 | -76 | 4 | . | GLD1 RNA confirm=-1
O=C(OC(C(=O)Nc1ccc(Cl)cc1C(F)(F)F)c1ccccc1)C1=COCCO1 (configuration not stated) | -2 | -1 | . | 6 | -5 | .
O=C(OC(C(=O)Nc1ccc(Cl)c(C(F)(F)F)c1)c1ccccc1)C1=COCCO1 (configuration not stated) | 3 | 45* | -1 | 0 | 5 | . | GLD1 RNA confirm=5
COc1ccc(CN2CCN(C(=O)c3c(-c4ccccc4)noc3C)CC2)cc1F | 3 | 3 | . | 3 | 7 | .
O=C(CC1C(=O)NCCN1Cc1cccc(F)c1F)NC1CCCCCC1 (configuration not stated) | 27 | 25 | 0 | 7 | 30 | .
O=S(=O)(Cc1cc(-c2ccccc2Cl)no1)c1ccccc1 | 4 | 1 | 2 | -4 | 4 | .
